{
  "source": "PubChem BioAssay AID837",
  "about": "(The Scripps Research Institute Molecular Screening Center, 2007)",
  "note": "The source made the active and inactive calls.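 Rule for the calls: active = relative FRET score above 0.01, or acceptor fluorescence over 30% below the sample-well median; inactive = the rest.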",
  "data": [
    {"target": "Protein Rev (Human immunodeficiency virus type 1 group M subtype B (isolate WMJ22)) (UniProt P05866)", "sequence (P05866 whole entry, looked up)": "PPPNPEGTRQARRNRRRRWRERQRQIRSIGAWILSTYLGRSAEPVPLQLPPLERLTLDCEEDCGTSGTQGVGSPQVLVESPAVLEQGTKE", "assay": "HIV-1 Rev-RRE binding inhibitors, retest, confirmation, biochemical, FRET, acceptor and relative FRET calls (AID 837);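 note: relative FRET combines rise in Cy5 acceptor with fall in fluorescein donor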", "conditions": "Fl-Rev peptide / Cy5-RRE RNA FRET, 1536-well; at 8 µM", "values": [
      {"compound": "CCN(CC)CCn1c(=N)n(CCOc2ccccc2)c2ccccc21", "outcome": "inactive"},
      {"compound": "CC(NCc1ccc(N(C)C)cc1)C1CC2CCC1C2", "note": "(stereo not given)", "outcome": "active"},
      {"compound": "CCn1c(=N)n(CCOc2ccc(OC)cc2)c2ccccc21", "outcome": "inactive"},
      {"compound": "c1ccc(CSc2ncnc3c2cnn3Cc2ccccc2)cc1", "outcome": "inactive"},
      {"compound": "CCOC(=O)[C@@H]1CCNC[C@@H]1c1ccccc1", "outcome": "inactive"},
      {"compound": "COc1ccccc1Nc1nc(N)nc(CN(C)C2CCCCC2)n1", "outcome": "inactive"},
      {"compound": "C[n+]1c2n(c3ccccc31)N=C(c1ccc(Br)cc1)CS2", "outcome": "inactive"},
      {"compound": "CCCCOC(=O)Cn1c(=N)n(CCC)c2ccccc21", "outcome": "inactive"},
      {"compound": "CN(CC(O)COc1ccc(OCC(O)CN(C)C2CCCCC2)cc1)C1CCCCC1", "note": "(stereo not given)", "outcome": "inactive"},
      {"compound": "CC(C(=O)O)N1C(=O)/C(=C/C=C/c2ccco2)SC1=S", "note": "(stereo not given)", "outcome": "inactive; quenches the donor"},
      {"compound": "CC(C)COc1ccc(Cc2cnc(N)nc2N)cc1", "outcome": "active"},
      {"compound": "C/C=C/c1ccc(OCCCNC2CCCC2)c(OC)c1", "outcome": "inactive"},
      {"compound": "C=CCn1c(=O)c(C(=O)NCCNCC)c(O)c2ccccc21", "outcome": "inactive"},
      {"compound": "c1coc(CNc2c3c(nc4ccccc24)CCC3)c1", "outcome": "inactive"},
      {"compound": "COc1ccc(NC(=O)Nc2ccc(N(C)C)cc2)cc1", "outcome": "inactive"},
      {"compound": "CNCCCOc1ccc(C(C)(C)c2ccccc2)cc1", "outcome": "active"},
      {"compound": "CCC(C)(C)c1ccc(OCCN2C(=O)NC(C)(C)C2=O)cc1", "outcome": "inactive"},
      {"compound": "COc1ccc(Nc2nc(N3CCCCC3)c3ccccc3n2)cc1", "outcome": "inactive"},
      {"compound": "O=C(CN1C2=NCCN2c2ccccc21)c1ccc(Br)cc1", "outcome": "active"},
      {"compound": "FC(F)(F)c1cc(-c2ccco2)nc(NCc2ccc(Cl)cc2)n1", "outcome": "inactive"},
      {"compound": "N=c1c2c(n(Cc3ccc(F)cc3)c3c1CCC3)CCC2", "outcome": "inactive"},
      {"compound": "O=c1nc(N2CCCC2)nc(Nc2ccccc2)[nH]1", "outcome": "inactive"},
      {"compound": "O=c1[nH]c(Nc2ccc(F)cc2)cc2ccccc12", "outcome": "inactive"},
      {"compound": "O=C(N/N=C/c1cccc(F)c1)c1cc(-c2ccco2)nc2ccccc12", "outcome": "active; quenches the donor"},
      {"compound": "COn1cnnc1-c1ccccc1", "outcome": "inactive"},
      {"compound": "CCCCN1C(=O)Cc2c1nc(N)c1c(N)nc(N(CCC)CCC)c(C#N)c21", "outcome": "inactive"},
      {"compound": "CCCCNCCCOc1cccc(Cl)c1Cl", "outcome": "inactive"},
      {"compound": "Nc1nc(Nc2ccccc2)nc2ccccc12", "outcome": "inactive"},
      {"compound": "COc1ccccc1NC1=NC(c2ccc(Cl)cc2)N=C(N)N1", "note": "(stereo not given)", "outcome": "active"},
      {"compound": "CC(=O)c1ccc2c(c1)c1ccccc1n2CC(C)C", "outcome": "inactive"},
      {"compound": "CCN1C2=NCCCN2c2cc(C)c(C)cc21", "outcome": "inactive"},
      {"compound": "COc1cccc(-c2cc(C(F)(F)F)nc(N3CCC(C)CC3)n2)c1", "outcome": "inactive"},
      {"compound": "CN(C)CCNCc1ccccc1OC1CCCC1", "outcome": "inactive"},
      {"compound": "OCCN=c1cc(-c2ccccc2)oc2ccc(Cl)cc12", "outcome": "inactive"},
      {"compound": "C1=C2C[N+]3(CCCC3)CC2Cc2ccc3ccccc3c21", "note": "(stereo not given)", "outcome": "inactive"},
      {"compound": "CC(C)c1ccc(CNCc2ccccc2)cc1", "outcome": "inactive"},
      {"compound": "OC(CN1C2=NCCCN2c2ccccc21)c1ccc(Br)cc1", "note": "(stereo not given)", "outcome": "inactive"},
      {"compound": "Cc1ccc2nc(NC(=O)c3ccc(Cl)s3)sc2c1", "outcome": "inactive"},
      {"compound": "CN(C)CC(O)COc1ccc(-c2ccc(C#N)cc2)cc1", "note": "(stereo not given)", "outcome": "active"},
      {"compound": "O=C(O)c1ccc2c(c1)[C@@H]1C=CC[C@@H]1[C@H](c1ccccn1)N2", "outcome": "inactive; quenches the donor"}
    ]}
  ]
}
